Test results reported in PubChem BioAssay (NCI).
The panel holds about 83,000 compounds, 20% with a hit somewhere; the sample as a whole holds those more often.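 Step 1: grow cells in 96-well plates. Step 2: add test compound at a single concentration. Step 3: incubate 48 h. Step 4: record percent growth.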 Unmarked numbers belong to inactive results. Activity calls are given as the source filed them. How the source made its calls: active means growth percent below 10; inactive means the rest.

system: T-47D breast; assay: NCI-60 one-dose screen, 48 h (100 = growth as untreated, 0 = no growth, -100 = all killed); conditions: 10 µM unless noted

Structure (SMILES) | growth
CC(=O)CC(=O)SC1=NCCS1 | 104%
CCCCCCCCCCCCCCNC(=O)Nc1ccc(Cl)c(Cl)c1 | 33.9%
O=S(=O)(NCc1ccccc1)c1ncnc2nc[nH]c12 | 107%
Cc1cc(-c2ccc(N=Nc3c(S(=O)(=O)O)cc4cc(S(=O)(=O)O)cc(N)c4c3O)c(C)c2)ccc1N=Nc1cc(S(=O)(=O)O)c2ccccc2c1O | 99.6%
CC1=C/C(=C(\c2cc(C)c(O)c(C(=O)O)c2)c2c(Cl)cccc2Cl)C=C(C(=O)O)C1=O | 98.3%
O=C(Nc1ccccc1)Nc1ccc(C(=O)/C=C/c2ccc(N3CCCC3)cc2)cc1 | 58.9%
CC(C)(C)c1cc(C(=O)Nc2ccc(C(=O)NCCN)cc2)cc(C(C)(C)C)c1 | 27.3%
C[C@@H]1C[C@H]2C(=O)O[C@@H](C)[C@H](NC(=O)[C@H](Cc3cc(F)cc(F)c3)NC(=O)Nc3ccc(Cl)cc3F)C(=O)N3C[C@H](O)C[C@H]3C(=O)N3CCN(C)C[C@H]3C(=O)N[C@@H](C)C(=O)N2C1 | 19.2%
C=C(C)[C@@H]1CC[C@]2(COC(=O)c3ccccc3C(=O)O)CC[C@]3(C)[C@H](CC[C@@H]4[C@@]5(C)CC[C@H](OC(=O)c6ccccc6C(=O)O)C(C)(C)[C@@H]5CC[C@]43C)[C@@H]12 | 39.6% [100 µM]
C[C@H]1[C@H](C)CC[C@]2(C(=O)N3CCN(C)CC3)CC[C@]3(C)C(=CC[C@@H]4[C@@]5(C)C/C(=C/c6ccco6)C(=O)C(C)(C)[C@@H]5CC[C@]43C)[C@H]12 | 20.3% [100 µM]
CCN(CC)CCCC(C)Nc1c2ccc(C)cc2nc2ccc(OC)cc12 (stereo not given) | 70.7%
C#C[C@]1(O)CC[C@H]2[C@@H]3CC=C4c5nc(N)sc5CC[C@]4(C)[C@H]3CC[C@@]21C | 58.2%
COc1cc(C)cc2oc3oc(=O)c(-c4nc5ccccc5s4)cc3c(=O)c12 | 91.2%
COC(=O)[C@]12CCC(C)(C)C[C@H]1C1=CC[C@@H]3[C@@]4(C)C/C(=C/c5cccnc5)C(=O)C(C)(C)[C@@H]4CC[C@@]3(C)[C@]1(C)CC2 | -12% [100 µM] (active)
O=C(Nc1cccc(C2=NCCN2)c1)c1cccc(C(=O)Nc2cccc(C3=NCCN3)c2)c1 | 96.7%
CCOc1cc(NC(=O)c2ccccc2)c(OCC)cc1N | 101%
CC1(C)CC[C@]2(C(=O)OC(=O)[C@]34CCC(C)(C)C[C@@H]3C3=CC[C@@H]5[C@@]6(C)CCC(=O)C(C)(C)[C@@H]6CC[C@@]5(C)[C@]3(C)CC4)CC[C@]3(C)C(=CC[C@@H]4[C@@]5(C)CCC(=O)C(C)(C)[C@@H]5CC[C@]43C)[C@H]2C1 | 48.1% [100 µM]
CCCc1cc2cc(-n3nc(C)c4c3CC(C)(C)CC4=O)cc(NC3CCSCC3)c2c(=O)[nH]1 | 54.7%
CC(=O)OC[C@]12CC[C@@H]([C@@H](C)C(N)=O)[C@@H]1[C@H]1CC[C@@H]3[C@@]4(C)CC[C@H](OC(C)=O)C(C)(C)[C@@H]4CC[C@@]3(C)[C@]1(C)CC2 | -8.82% [100 µM] (active)
O=C(N/N=C/c1ccc([N+](=O)[O-])cc1)c1ccc(Br)o1 | 131%
O=[N+]([O-])c1ccc(O)c(-c2nc3ccccc3s2)c1 | 49.7%
COc1cccc(-c2[nH]c(=S)ncc2C(=O)c2ccccc2)c1 | 104%
COc1ccc2nc3c(cc2c1)C(=O)CC(C(F)(F)F)C3 (stereo not given) | 41.1%
CCN(CC)CCCOc1ccc2c(c1)O/C(=C\c1cccc(OC)c1)C2=O | 87.6%
CCc1cccc(Cl)c1 | 107%
CCCCCN(CCCCC)CCCCCCCCN1CCCc2ccccc21 | 108%
COc1ccc2c(c1)c(-c1noc(C(=O)c3cn(C)c4ncc(Br)cc34)n1)cn2C | 49.7%
NS(=O)(=O)c1ccc(CCN2C(=O)/C(=C\c3ccccc3)C=C2c2ccc(Cl)cc2)cc1 | 88.9%
Cc1ncc(C(=O)Nc2ccc(CN3CCN(C)CC3)c(C(F)(F)F)c2)cc1C#Cc1c(N)ncc2ccc(C#N)cc12 | 48.9%
CCCCN(CCCC)CC(O)c1ccc(OCc2ccccc2)c2ccccc12 (stereo not given) | 87.5%
